# Data from PubChem BioAssay (NCATS).
# Inconclusive results are not listed. Values without a mark were called inactive. Calls of active or inactive are those of the source. Calls follow the shape of the dose curve; as a rule, active = well fitted inhibition curve with a large enough effect; inconclusive = small, poorly fitted or top-dose-only effect, or effect the other way; inactive = flat fitted curve, though single readings scatter.
# Target: ATP-dependent 6-phosphofructokinase (Trypanosoma brucei brucei) (UniProt O15648)
# Sequence (O15648 whole entry, looked up): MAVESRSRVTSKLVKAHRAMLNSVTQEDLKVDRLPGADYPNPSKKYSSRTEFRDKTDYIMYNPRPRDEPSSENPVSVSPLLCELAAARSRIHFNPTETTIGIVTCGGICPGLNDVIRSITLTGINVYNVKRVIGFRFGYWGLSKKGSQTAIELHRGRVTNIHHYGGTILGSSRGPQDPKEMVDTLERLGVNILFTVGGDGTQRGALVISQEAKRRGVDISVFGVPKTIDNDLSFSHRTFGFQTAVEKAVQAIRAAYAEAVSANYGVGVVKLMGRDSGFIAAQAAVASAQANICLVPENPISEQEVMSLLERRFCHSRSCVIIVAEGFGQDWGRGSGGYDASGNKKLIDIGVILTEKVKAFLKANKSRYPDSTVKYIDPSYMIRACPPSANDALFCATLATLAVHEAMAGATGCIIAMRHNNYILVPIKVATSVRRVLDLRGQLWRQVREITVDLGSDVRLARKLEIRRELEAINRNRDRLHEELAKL
# Assay: qHTS Validation Assay to Find Inhibitors of T. brucei phosphofructokinase (AID 485368)
# Settings: T. brucei PFK enzyme assay, qHTS 7-point titration; series mostly up to 57.5 µM; activity change, negative = inhibition: at the top concentration
# Text: NIH Molecular Libraries Probe Production Network [MLPCN]
# NIH Chemical Genomics Center [NCGC]
# PI Name: Malcolm Walkinshaw, University of Edinburgh
# Various species of the protozoan family Trypanosomatidae are responsible for a range of serious human diseases in tropical and subtropical areas of the world. […] Many of the disorders caused by trypanosomatids are fatal if left untreated, but most currently used drugs are inefficient and toxic.
# Oxidative metabolism involving the mitochondrial tricarboxylic acid cycle and oxidative phosphorylation are repressed in these parasites, and recent RNA interference (RNAi) experiments have shown that even partial depletion of certain individual glycolytic enzymes can lead to the death of cultured parasites. One such glycolytic enzyme, phosphofructokinase (PFK), catalyzes the formation of fructose-1,6-bisphosphate (F1,6BP) and ADP from fructose-6-phosphate (F6P) and ATP, and in many metabolic circumstances makes an important contribution to the control of flux through the glycolytic pathway. As a specific glycolytic target, PFK is particularly attractive as it catalyzes the first irreversible step in glycolysis, and structural and kinetic studies have shown very substantial and essential differences from corresponding host enzymes, allowing for the discovery of parasite-selective inhibitors.
# The goal of this screen is to find small-molecule inhibitors of T. brucei PFK using a biochemical assay that measures PFK activity as a function of ADP production. A luminescence-based assay for T. brucei PFK activity has been developed which uses luciferase to detect production of ADP. Traditional luciferase-based nucleotide detection reagents rely on ATP production as a direct substrate for the luciferase reaction; however, PFK catalyzes the transfer of a phosphate from ATP to F6P, resulting in the net depletion of ATP. To directly measure the ADP product of the PFK reaction, we used the ADP-Glo detection kit (Promega), which utilizes two separate reactions to 1) deplete all remaining uncatalyzed ATP and 2) convert all remaining ADP to ATP, which is then detected through a traditional luciferase-coupled reaction. Compounds were screened as a concentration-titration series that ranged from 57 uM to 0.7 nM.
# NCGC Assay Protocol Summary:
# Substrate buffer was dispensed into white, solid 1536-well plates at 3uL/well in 0.1M triethanolamine (TEA) buffer, pH 8.0, containing final concentrations of 5 mM MgCl2, 0.01% Tween20, 0.5 mM fructose-6-phosphate (F6P) and 0.1mM ATP. Then, 23 nL of compounds or DMSO were delivered to each well using a pin tool. One uL T. brucei PFK (0.1M TEA, 0.01% Tween20, 0.1% bovine serum albumin (BSA) and 1.25nM PFK, final concentrations) was then dispensed, and plates were incubated at room temperature for 45 min. The luminescent detection reagent, ADP-Glo (Promega), was then added in two steps: the first reagent, ADP-Glo (which converts remaining uncatalyzed ATP), was added at 2.5uL/well and incubated for ten minutes at room temperature, and the second component, Kinase Detection reagent (which converts ADP to ATP as a substrate for luciferase-based luminescence), was added immediately after at 5uL/well, followed by one final ten minute room temperature incubation. The plates were measured on a ViewLux plate reader for luminescent signal using a clear filter with a one second exposure. The %Activity was determined from the corrected luminescence values. As no specific T. brucei PFK inhibitors have been identified in the literature, 1x (1.25nM) and 0x PFK enzyme controls (untreated) were included to normalize %Activity of identified inhibitors; 0x enzyme values corresponded to 100%Activity (full inhibition), while 1x PFK enzyme values were used to normalize 0%Activity (no inhibition).
# Concentration-response curves were fitted to the signals arising from the resulting luminescence. […]
Compound,outcome,"activity change, negative = inhibition"
C[N+](C)(C)CCCCCC[N+](C)(C)C,inactive,
CCN(CC)C(=O)c1ccc(O)c(OC)c1,inactive,
O=C(O)CCc1nc(-c2ccccc2)c(-c2ccccc2)o1,inactive,
COc1ccc(Cc2nccc3cc(OC)c(OC)cc23)cc1OC,inactive,
CC(=O)CCCCn1c(=O)c2c(ncn2C)n(C)c1=O,inactive,
CCN(CC)CCOC(=O)c1ccc(N)cc1,,12.4%
O=C(NCCN1CCOCC1)c1ccc(Cl)cc1,inactive,
CN(C)CCC(c1ccccc1)c1ccccn1 (stereo not given),inactive,
CCCCCN(C)CCC(O)(P(=O)(O)O)P(=O)(O)O,,22.4%
NCCS,inactive,
O=C1NC(=O)C(c2ccccc2)(c2ccccc2)N1,inactive,
CC(C)(C)c1ccc(C(O)CCCN2CCC(C(O)(c3ccccc3)c3ccccc3)CC2)cc1 (stereo not given),inactive,
CC/C(=C(\c1ccccc1)c1ccc(OCCN(C)C)cc1)c1ccccc1,,22.8%
CC1=C(/C=C/C(C)=C/C=C/C(C)=C/C(=O)Nc2ccc(O)cc2)C(C)(C)CCC1,inactive,
CCN(CC)CCNC(=O)c1ccc(N)cc1,inactive,
COC(=O)[C@@H]1[C@H]2C[C@H]3c4[nH]c5ccccc5c4CCN3C[C@@H]2CC[C@@H]1O,,-13.4%
CC(=O)O[C@]1(C(C)=O)CC[C@H]2[C@@H]3C=C(Cl)C4=CC(=O)[C@@H]5C[C@@H]5[C@]4(C)[C@H]3CC[C@@]21C,inactive,
CC(=O)c1ccc(S(=O)(=O)NC(=O)NC2CCCCC2)cc1,,11.8%
CC(=O)N[C@@H](CS)C(=O)O,,8.77%
CCn1cc(C(=O)O)c(=O)c2ccc(C)nc21,inactive,
